Dicer inh – inhibitors of Dicer pre-microRNA processing, primary screen, biochemical, cat-ELCCA, chemiluminescence; AID 1347074, 2019; 6% of 47,000 active; cat-ELCCA pre-miR-21 Dicer processing; hits give high values; z-score at 25 µM; in the data active = z-score above about 3, passing the limit was not always enough;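 also: higher signal means more uncleaved substrate so more Dicer inhibition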
Numbers stand for hits. This excerpt belongs to a sample that is enriched for hits.

Results for CN(C)c1ccc(/C=C2\C(=O)Nc3ccccc32)cc1 ?
Dicer inh: inactive

Results for CCNC(=S)NNC(=O)c1c(C)nc2ccccn12 ?
Dicer inh: inactive

How did Cc1cc(S(=O)(=O)/N=C/N(C)C)c(Cl)cc1Cl do in these assays?
Dicer inh: inactive

How did Cn1c(=O)c2c(nc(NCCO)n2CC(O)COc2ccccc2)n(C)c1=O (configuration not stated) do in these assays?
Dicer inh: inactive

Results for O=C(Cn1c(=O)sc2ccccc21)Nc1nnc(SCC(=O)N2CCOCC2)s1 ?
Dicer inh: inactive

What do the screens show for `O=S(=O)(c1ccc(Cl)cc1)c1nc(-c2ccccc2Cl)oc1N1CCOCC1`?
Dicer inh: inactive

What do the screens show for `COc1ccccc1N1C(=O)CC(Nc2ccc(N(C)C)cc2)C1=O` (configuration not stated)?
Dicer inh: inactive

How did Cc1cc(NC(=O)Nc2cccc(C(F)(F)F)c2)n(-c2ccccc2)n1 do in these assays?
Dicer inh: inactive

What do the screens show for `CCOc1nc(-c2cccc(OC)c2)ccc1-c1noc(-c2cccnc2)n1`?
Dicer inh: inactive

What do the screens show for `C(=N\Nc1ncnc2c1cnn2-c1ccccc1)/c1ccco1`?
Dicer inh: inactive

How did COc1ccc(OC2C(=O)N(Cc3ccc4c(c3)OCO4)C2c2ccc3c(c2)OCO3)cc1 (configuration not stated) do in these assays?
Dicer inh: inactive

How did O=[N+]([O-])c1ccc(CSc2nnc(-n3cccc3)s2)cc1 do in these assays?
Dicer inh: inactive

What do the screens show for `Cc1ccc(OCCSc2n[nH]c3nc4ccccc4n23)cc1`?
Dicer inh: 6.22

How did CC(C)CC(Nc1ncnc2ccccc12)C(=O)O (configuration not stated) do in these assays?
Dicer inh: inactive

What do the screens show for `CC(Oc1ccccc1F)C(=O)Nc1nc2ccc(S(C)(=O)=O)cc2s1` (configuration not stated)?
Dicer inh: inactive

Results for Cc1ccc(F)cc1N1CC(C(=O)O)CC1=O (configuration not stated) ?
Dicer inh: inactive

What do the screens show for `Cc1cc(C)n2nc(C)c(-c3ccc(Cl)cc3)c2n1`?
Dicer inh: inactive

How did CCOC(=O)Oc1ccc2c(c1)C(C)=CC(C)(C)N2 do in these assays?
Dicer inh: inactive

How did CS(=O)(=O)N(Cc1ccccc1)Cc1ccc2c(c1)OCO2 do in these assays?
Dicer inh: inactive

How did Cc1nn(-c2ccccc2)cc1/C=N/NC(=O)Cn1nc2n(c1=O)-c1ccccc1SC2 do in these assays?
Dicer inh: inactive

What do the screens show for `CCOC(=O)C1=C(C)NC2=C(C(=O)CC(c3ccccc3)C2)C1c1ccccc1Cl` (configuration not stated)?
Dicer inh: 3.74

How did CC1(C)Cc2c(sc3[nH]c(=O)n(CC(=O)O)c(=O)c23)CO1 do in these assays?
Dicer inh: 3.9

How did CC1CCCC(C)N1C(=O)C1Sc2nnc(-c3ccccc3)n2NC1c1ccc(F)cc1 (configuration not stated) do in these assays?
Dicer inh: inactive

Results for CCCNC(=O)NNC(=O)C(C)n1nnc(N2CCOCC2)n1 (configuration not stated) ?
Dicer inh: inactive

How did CC(C)S(=O)(=O)c1csc(NC(=O)Nc2ccc(Cl)cc2)c1 do in these assays?
Dicer inh: inactive

What do the screens show for `C=CCNC(=S)Nc1sc2c(c1C(=O)OCC)CCN(C(=O)OCC)C2`?
Dicer inh: inactive

Results for Cc1cc(C)nc(SCC(=O)c2cccs2)n1 ?
Dicer inh: inactive

How did Cc1ncc(-c2nnnn2-c2ccc(Cl)cc2)c(-c2ccccc2)n1 do in these assays?
Dicer inh: inactive

How did Nc1cc(-c2ccc(OC(F)(F)F)cc2)nn1-c1ccc(Cl)cc1 do in these assays?
Dicer inh: inactive

What do the screens show for `CC1(C(=O)c2ccccc2)C2c3cc(Br)ccc3OC(=O)C21C(=O)NCc1ccccc1` (configuration not stated)?
Dicer inh: 3.4

What do the screens show for `COc1cccc(/C=N/NC(=O)CN2C(=O)CSc3ccccc32)c1`?
Dicer inh: 3.2

How did CSc1ccccc1NC(=O)c1cnn2c1NC(c1cccs1)CC2C(F)(F)F (configuration not stated) do in these assays?
Dicer inh: inactive

What do the screens show for `O=C(O)c1cc2cc(Cc3cccnc3)ccc2o1`?
Dicer inh: 3.6

Results for CC(C)(C)C(=O)c1cn(CC(=O)N2CCOCC2)c2ccccc12 ?
Dicer inh: inactive

How did CCOC(=O)/C(C)=N/Nc1cc(C)cc(C)c1 do in these assays?
Dicer inh: inactive

How did COc1ccc(NC(=O)CC2(CC(=O)O)CCCC2)c(N2CCOCC2)n1 do in these assays?
Dicer inh: inactive

What do the screens show for `CN(Cc1ccccc1)C(=O)c1ccc([N+](=O)[O-])o1`?
Dicer inh: 3

How did COc1ccc(C2CC(=O)C3=C(C2)Nc2ccccc2NC3c2ccccc2Cl)cc1OC (configuration not stated) do in these assays?
Dicer inh: inactive

How did O=C(Nc1ccc(OC(F)(F)F)cc1)c1c(-c2ccccc2)nnc2ccccc12 do in these assays?
Dicer inh: 29

What do the screens show for `Fc1ccc(/C=N/Nc2nc(-c3ccccc3)cs2)cc1`?
Dicer inh: 6.78

How did CCCOCCOC(=O)C1=C(C)NC2=C(C(=O)CCC2)C1c1ccc(OC)cc1OC (configuration not stated) do in these assays?
Dicer inh: inactive

Results for O=C1C=C(NCCSCc2ccccc2Cl)CC(c2ccc3c(c2)OCO3)C1 (configuration not stated) ?
Dicer inh: inactive

How did O=C(Nc1cccc(C(F)(F)F)c1)Oc1ccc(F)cc1Cl do in these assays?
Dicer inh: inactive

What do the screens show for `O=S(=O)(NC(=NCCc1ccccc1)Nc1cccc(Cl)c1)c1ccccc1`?
Dicer inh: inactive

What do the screens show for `CCOC(=O)c1cc(C(C)(C)C)n(CCSC)c1C`?
Dicer inh: inactive

Results for Fc1cc(Cl)ccc1CSc1nc2ncccc2[nH]1 ?
Dicer inh: inactive

What do the screens show for `COc1ccc(C(=O)NC(=Nc2c(C)cccc2C)SC)cc1`?
Dicer inh: inactive

How did O=C1CC(c2ccccc2)C(=O)N1c1cc(Cl)cc(Cl)c1 (configuration not stated) do in these assays?
Dicer inh: 5.3

What do the screens show for `CC(C)c1ccc(N2CC(C(=O)O)CC2=O)cc1` (configuration not stated)?
Dicer inh: inactive

Results for COc1ccc2nc(C)cc(Cl)c2c1 ?
Dicer inh: inactive

What do the screens show for `CC(C)(C)c1cc2nc(-c3ccccc3)cc(=O)n2[nH]1`?
Dicer inh: inactive

How did COC(=O)c1cn(CC(=O)N2CCOCC2)c2ccccc12 do in these assays?
Dicer inh: 6

How did O=S(=O)(NNc1cnc2ccccc2n1)c1ccccc1C(F)(F)F do in these assays?
Dicer inh: inactive

What do the screens show for `O=C1/C(=C/c2ccc(F)cc2)CN(Cc2ccccc2)C/C1=C\c1ccc(F)cc1`?
Dicer inh: 4.2

Results for COC(=O)C1=C(C)NC2=C(C(=O)CC(c3ccccc3)C2)C1c1ccc(Br)cc1 (configuration not stated) ?
Dicer inh: inactive

What do the screens show for `COc1ccc2[nH]c(C(=O)Nc3cc(C)nc(C)n3)cc2c1`?
Dicer inh: inactive

How did CC(C)(O)C#Cc1ccc(C2NCCS2)cc1 (configuration not stated) do in these assays?
Dicer inh: 259

How did COc1cc(NC(=O)C(c2ccccc2)C2CCCC2)cc(C(F)(F)F)c1 (configuration not stated) do in these assays?
Dicer inh: inactive

What do the screens show for `FC(F)(F)c1ccc(C2=NCCc3sccc32)cc1`?
Dicer inh: inactive

How did Cc1cc(F)ccc1S(=O)(=O)N(C(=O)c1cccnc1)c1ccc2oc(=O)sc2c1 do in these assays?
Dicer inh: 4.8

What do the screens show for `CCOc1ccc(C2C(C(=O)c3ccc(C)cc3)=C(C(=O)OC)Nc3nnnn32)cc1` (configuration not stated)?
Dicer inh: inactive

Screening data (PubChem BioAssay)
